# A selection: hits, their analogues and other compounds. The true share with any hit is near 7%.
# AHR activator: activates the human aryl hydrocarbon receptor; hit rate 2.5% among 320,000; activation, % at 5 µM; AHR-responsive luciferase reporter cells, luminescence; P35869; in the data active = activation above about 47%;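 note: 0% = vehicle wells and 100% = reference agonist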
# ADAM10 inh: inhibitors of human ADAM10; O14672; recombinant ADAM10, EDANS/DABCYL FRET peptide cleavage, 3 h; inhibition, % at 7 µM; hit rate 0.62% among 370,000; AID 720582;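 active = inhibition above a per-campaign cutoff equal to the mean of compounds falling between control-based bounds plus 3 SD, cut at about 20% in these data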;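 note: 0% = DMSO wells while the 100% control is not disclosed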
# ADAM17 inh: inhibits human ADAM17; hit rate 0.83% among 370,000; recombinant ADAM17, EDANS/DABCYL FRET peptide cleavage; AID 720648; P78536; inhibition, % at 6.95 µM;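 active = inhibition above the mean of compounds lying between control limits plus 3 SD, set per campaign, cut at about 8.5% in these data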;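 note: 0% = DMSO-only wells as the low control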
# Target sequence (P78536 215-824 limits assumed): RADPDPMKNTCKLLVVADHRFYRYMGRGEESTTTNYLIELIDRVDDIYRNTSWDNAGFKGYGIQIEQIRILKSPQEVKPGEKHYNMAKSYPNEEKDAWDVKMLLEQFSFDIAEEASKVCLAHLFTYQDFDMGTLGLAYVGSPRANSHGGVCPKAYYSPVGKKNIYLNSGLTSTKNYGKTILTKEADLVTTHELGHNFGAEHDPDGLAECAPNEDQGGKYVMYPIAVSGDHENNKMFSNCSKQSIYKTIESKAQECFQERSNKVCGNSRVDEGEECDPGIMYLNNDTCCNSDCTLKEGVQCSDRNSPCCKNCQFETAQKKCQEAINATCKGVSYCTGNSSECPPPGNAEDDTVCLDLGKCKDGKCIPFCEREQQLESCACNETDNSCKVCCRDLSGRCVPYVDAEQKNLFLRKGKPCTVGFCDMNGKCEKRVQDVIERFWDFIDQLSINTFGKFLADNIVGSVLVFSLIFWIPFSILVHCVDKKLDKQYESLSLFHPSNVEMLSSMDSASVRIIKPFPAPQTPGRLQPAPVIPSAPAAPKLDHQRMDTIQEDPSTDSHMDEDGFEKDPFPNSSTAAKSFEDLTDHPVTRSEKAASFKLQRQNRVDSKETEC
# NR3A LBD binder: modulates the human NR3A ligand-binding domain; hit rate 2.5% among 340,000; Tm shift relative to glycine control, % at 25 µM; NR3A LBD differential scanning fluorimetry, Tm shift; 0% = protein alone, 100% = glycine-bound protein;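 active = melting temperature shift of at least 10% of the positive control shift, at one fixed dose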
# proKLK7 act: proKLK7 (human) activation, primary screen | P49862 | purified proKLK7, EDANS-DABCYL substrate fluorescence; 100% is mature enzyme control, 0% vehicle | activation, % at 7 µM | AID 652039 | hit rate 0.9% among 370,000;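 active = activation above the mean of all tested compounds plus 3 SD, computed per campaign excluding outliers beyond control limits, cut at about 13% in these data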
# rCAG RNA binder: binds r(CAG) RNA repeats; hit rate 1.3% among 370,000; inhibition, % at 3 µM; r(CAG) RNA repeat, TO-PRO-1 dye displacement fluorescence; AID 651821;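 active = inhibition above the plate cutoff, the mean of all test compounds on that plate plus 3 SD, cut at about 35% in these data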;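 note: 0% = DMSO alone and 100% = 100 µM mitoxantrone as full dye displacement; higher means more dye released from RNA so lower well fluorescence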
# ADAM10 ctr: inhibits human ADAM10 in ADAM17 exosite counter-screen. shares compounds with ADAM17 inh. recombinant ADAM10, EDANS/DABCYL FRET peptide cleavage, 3 h. inhibition, % at 6.95 µM. hit rate 47% among 2,900. AID 743256;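 active = mean inhibition over the triplicate runs exceeds the activity threshold set in the earlier primary screen, cut at about 20% in these data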;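 note: 0% = DMSO wells and 100% = marimastat wells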
# ADAM17 confirm: human ADAM17 inhibition, confirmation; AID 743257; hit rate 65% among 2,900; shares compounds with ADAM17 inh; recombinant ADAM17, EDANS/DABCYL QFRET peptide cleavage; inhibition, % at 6.95 µM;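 active = mean inhibition across replicates above the hit cutoff set in the primary screen, cut at about 8.5% in these data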;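 note: 0% = DMSO wells and 100% = marimastat wells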
# Active calls of the source: *; nt = no result given.
SMILES,AHR activator,ADAM10 inh,ADAM17 inh,NR3A LBD binder,proKLK7 act,rCAG RNA binder,ADAM10 ctr,ADAM17 confirm
COc1ccccc1Nc1nccc(N(C)C)c1C#N,8.8,4.3,-4.3,-0.8,0.5,-1.5,nt,nt
Cc1c(C(=O)N2CCN(S(=O)(=O)c3ccccc3)CC2)oc2ccc(Br)cc12,-4.1,12.0,10.1*,0.4,0.6,6.7,23.7*,14.4*
COC(=O)c1sccc1NC(=O)c1ccccc1C(=O)O,-0.3,-6.1,-6.3,3.6,0.7,-1.3,nt,nt
COc1ccc(NC(=O)C2CCN(S(=O)(=O)c3c(C)noc3/C=C/N(C)C)CC2)cc1,-2.9,-1.8,10.1*,3.3,-1.7,30.1,16.3,11.4*
Cc1cccc(OC(=O)Nc2ccc(C(=O)O)c(O)c2)c1,nt,-21.4,-5.3,nt,-0.1,2.2,nt,nt
Nc1[nH]n(-c2ccccc2)c(=O)c1N=Nc1ccc(F)cc1,nt,4.1,3.4,nt,0.3,5.2,nt,nt
Cc1ccc(NC(=S)NNC(=O)c2c([N+](=O)[O-])c(C)nn2C)cc1,3.5,7.4,12.4*,0.8,-0.4,11.3,24.8*,11.7*
CCCn1c(SCC(=O)c2c(C)[nH]c(C)c2C(=O)OCC)nc2ccccc21,25.7,10.8,1.6,-0.4,-0.2,-5.6,nt,nt
O=C(CSc1nnc(-c2ccccc2)n1-c1ccccc1)NN=C/C=C\c1ccccc1[N+](=O)[O-],nt,14.4,8.8*,nt,1.1,4.6,30.5*,16.0*
CC1CCN(N=Nc2nc3c([nH]2)c(=O)n(C)c(=O)n3C)CC1,nt,12.5,17.0*,4.2,0.5,0.4,10.2,9.3*
O=C(NCCCCCCNC(=O)OCc1ccccc1)OCc1ccccc1,nt,-4.6,-5.6,0.7,-0.2,-0.3,nt,nt
Oc1ccc(C[C@H]2CNCCN2CCC23CC4CC(CC(C4)C2)C3)cc1,-0.5,14.5,10.7*,1.0,0.1,7.4,2.1,2.2
Cc1ccc(-n2c(SCc3cccc4ccccc34)nnc2-c2ccccn2)cc1,nt,19.3,6.2,nt,0.8,2.5,nt,nt
Cc1cc(OCC(C)CN2CCC(C(O)(c3ccccc3)c3ccccc3)CC2)ccc1Br (centres undefined),nt,6.5,2.4,nt,0.5,5.7,nt,nt
Cc1ccccc1N=Nc1c(N)n[nH]c1N,nt,13.8,2.1,7.4,-0.4,0.4,nt,nt
COCCOC(=O)c1c(C)n(C)c2ccc(OC(=O)N3CCOCC3)cc12,19.7,3.6,-0.5,1.9,0.3,-5.4,nt,nt
N=c1c2c(ncn1Cc1ccco1)Oc1c(ccc3ccccc13)C2c1ccccc1 (centres undefined),14.4,6.8,9.3*,-2.2,-4.2,13.8,4.1,8.2
Cc1ccc(S(=O)(=O)N=Nc2c(O)[nH]c3ccccc23)cc1,16.0,-41.3,-4.3,-1.6,-0.6,-2.0,nt,nt
COc1c(NC=O)c2c(c([N+](=O)[O-])c1OC)C(=O)OC2,nt,6.1,8.8*,-0.5,-0.1,3.1,-5.8,-1.7
CCOC(=O)C1=C(C)N(CCCCCC(=O)O)C(=O)NC1c1ccccc1OC(=O)c1cccs1 (centres undefined),1.5,4.8,10.1*,-0.5,0.3,12.3,-1.2,4.0
CCOC(=O)C1CCN(C(=O)Nc2ccc3oc(C)nc3c2)CC1,1.4,4.2,-0.5,0.5,-0.1,1.6,nt,nt
NC(=O)c1nnsc1-c1ccco1,nt,-2.3,-1.6,-0.5,-0.2,3.5,nt,nt
OC(c1ccc2ccccc2c1)c1ncc(-c2ccc(C(F)(F)F)cc2)[nH]1 (centres undefined),nt,9.7,10.2*,nt,0.1,5.9,42.4*,22.8*
C[C@H]1CN(C(=O)OC(C)(C)C)CCN1c1ccc(Br)c(C#N)c1,nt,-27.4,-7.4,nt,0.3,-0.3,nt,nt
CC(C)(C)OC(=O)C[C@H]1C/C=C\C[C@H](CC(=O)N[C@H](CO)Cc2ccccc2)C(=O)N[C@@H](Cc2ccccc2)COC1=O,-0.4,9.0,11.9*,0.6,-0.2,-3.0,4.2,4.3
SMILES,AHR activator,ADAM10 inh,ADAM17 inh,NR3A LBD binder,proKLK7 act,rCAG RNA binder,ADAM10 ctr,ADAM17 confirm
Cc1ccc(OCc2nc(C#N)c(NCCCn3ccnc3)o2)cc1,15.2,-3.9,-2.0,0.7,-0.2,-6.0,nt,nt
CCOC(=O)c1cnc2ccc(OCC)cc2c1N(C)Cc1ccccc1,6.9,6.5,9.4*,11.2*,-1.2,-2.4,24.2*,15.0*
O=C(CCCOC(=O)c1ccc(O)cc1O)c1ccc(Br)cc1,nt,7.8,11.4*,10.1*,0.0,12.3,12.5,10.0*
Cc1ccc(S(=O)(=O)N2CCOC2CNC(=O)C(=O)NCCCc2ccccc2)cc1 (centres undefined),-1.9,-1.3,9.3*,-8.0,-0.6,-0.9,21.9*,21.0*
COc1cc(-c2nc(-c3ccc4c(c3)-c3ccccc3S4(=O)=O)c(-c3ccccc3)[nH]2)cc(OC)c1O,8.2,-10.4,8.8*,7.2,-0.8,25.0,16.2,14.1*
CCN1C(=O)[C@H]2[C@@H](c3ccc(-c4ccc(C(C)=O)cc4)cc3)N3CCC[C@@]3(C(=O)OC)[C@H]2C1=O,-2.2,16.1,9.7*,-1.6,0.5,0.2,-8.9,0.3
CCOC(=O)/C(=C\c1ccc(N2CCC(c3ccccc3)=N2)cc1)C(C)=O,nt,-12.2,-5.0,-8.7,-0.3,-0.6,nt,nt
CCCCOCCCNC(=O)C[C@@H]1C(=O)N(Cc2ccc(OC)cc2)/C2=C/CCCCC[C@@]21C(=O)OCC,nt,4.8,2.4,nt,0.8,-2.7,nt,nt
CCCCNC(=O)Nc1nnc(C(C)(C)C)s1,4.1,5.8,0.9,2.5,0.2,2.5,nt,nt
O=C(Nc1nn(Cc2ccc(Cl)cc2)cc1Br)c1ccc(COc2ccccc2Cl)o1,1.3,17.3,10.1*,-4.3,-0.6,6.0,33.1*,18.1*
COc1ccccc1NS(=O)(=O)c1ccc(NC(C)=O)cc1,2.4,5.8,0.1,0.7,-0.2,5.1,nt,nt
CCOc1cc(S(=O)(=O)n2cc(-c3ccc(F)cc3)c(N)n2)cc(OCC)c1OCC,10.6,17.8,10.9*,-17.3,-0.2,3.0,30.6*,17.5*
CNC(=O)C1CC(=O)N/C(=N/N=C(\C)c2cccs2)S1 (centres undefined),13.0,8.2,10.0*,-1.5,0.1,3.8,18.3,13.5*
CCOC(=O)CC[C@@H]1CC[C@]2(CCCN(Cc3nccs3)C2)O1,nt,-6.9,3.9,nt,-0.6,1.1,nt,nt
CCS(=O)(=O)c1ccc2oc(Nc3ccc(OC)cc3)nc2c1,33.1,-3.6,-0.9,-31.4,-0.2,0.6,nt,nt
